Screening data (PubChem)
The list is not random: actives were taken first. Their share in the collection is about 3.1%.
MEKK3 PB1 HTS: modulators (inhibitors or enhancers) of MEK5 binding to human MEKK3 PB1 domain; Q99759; bead-based flow cytometry, Alexa488-MEK5 binding to MEKK3; actives lie on both sides; 0 = blocked by unlabeled MEK5, 100 = vehicle; binding response (% of control), % at 10 µM; 290,000 compounds, 1.4% hits; AID 1529;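 active = binding response more than 3 SD above or below the average of its plate-row segment, actives on both sides; inconclusive = wells at one plate position flagged as instrument error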;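 note: Alexa488 bead fluorescence after subtracting the streptavidin-only scavenger bead signal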
Target sequence (Q99759 whole entry, looked up, the tested form may be a part): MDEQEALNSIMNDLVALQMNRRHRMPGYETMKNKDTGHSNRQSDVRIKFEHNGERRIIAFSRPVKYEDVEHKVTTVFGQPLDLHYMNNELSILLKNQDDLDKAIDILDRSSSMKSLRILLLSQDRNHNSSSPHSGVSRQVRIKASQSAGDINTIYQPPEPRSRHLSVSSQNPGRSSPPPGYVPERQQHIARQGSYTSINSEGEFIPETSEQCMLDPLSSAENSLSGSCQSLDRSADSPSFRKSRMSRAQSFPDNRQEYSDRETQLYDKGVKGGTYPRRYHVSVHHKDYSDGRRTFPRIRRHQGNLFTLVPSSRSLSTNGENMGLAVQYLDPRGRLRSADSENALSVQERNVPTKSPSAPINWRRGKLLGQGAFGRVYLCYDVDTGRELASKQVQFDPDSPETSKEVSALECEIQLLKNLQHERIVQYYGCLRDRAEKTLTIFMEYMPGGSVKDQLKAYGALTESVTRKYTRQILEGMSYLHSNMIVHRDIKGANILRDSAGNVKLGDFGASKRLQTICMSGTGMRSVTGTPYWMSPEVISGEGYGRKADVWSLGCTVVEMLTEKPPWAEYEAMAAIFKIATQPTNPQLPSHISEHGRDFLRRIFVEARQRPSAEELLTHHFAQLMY
PREPL inh: human PREPL enzyme inhibition; Q4J6C6; recombinant PREPL, fluorescence polarization activity-based probe; inhibition, % at 5.96 µM; 320,000 compounds, 0.68% hits; in the data active = inhibition above about 43%;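 note: 0% = enzyme with DMSO and 100% = wells lacking enzyme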
MEKK2mut PB1 HTS: signal of MEK5 binding to mutant human MEKK2 PB1 domain. bead flow cytometry, Alexa488-MEK5 binding to MEKK2 mutant. percent response, % at 10 µM. 290,000 compounds, 0.35% hits. AID 1530; in the data active = percent response above about 24%, passing the limit was not always enough
MEKK2wt PB1 HTS: raises or lowers MEK5 binding to wildtype human MEKK2 PB1 domain | Q9Y2U5 | bead flow cytometry, Alexa488-MEK5 binding to MEKK2 WT; actives lie on both sides | binding response (% of control), % at 10 µM | 290,000 compounds, 1.1% hits | AID 1531; in the data active = binding response below about 67% or above about 130%; inconclusive = no clear call, values can overlap the other calls; inactive = in between
UBC13 inh: inhibitors of human UBC13 polyubiquitin chain formation | inhibition, % at 20 µM | TR-FRET | 330,000 compounds, 0.47% hits; in the data active = inhibition above about 45%, passing the limit was not always enough; inconclusive = no clear call, values can overlap the other calls
ATG4B inh: ATG4B (human) cysteine protease inhibition; Q9Y4P1; ATG4B cleavage of LC3-PLA2, NBD-HPC fluorescence, 1 h; inhibition, % at 8.33 µM; 340,000 compounds, 0.51% hits; in the data active = inhibition above about 40%
ATG4B confirm: confirmation of human ATG4B inhibitors | ATG4B protease fluorescent substrate cleavage assay | shares compounds with ATG4B inh | inhibition, % at 8.33 µM | AID 504757 | 320 compounds, 92% hits; in the data active = inhibition above about 39%
PLA2 ctr: inhibits human PLA2, flagging false ATG4B inhibitors. shares compounds with ATG4B inh. purified PLA2, NBD-C6-HPC fluorescence, 45 min. inhibition, % at 8.33 µM. 1,600 compounds, 66% hits. AID 588402; in the data active = inhibition above about 50%
* hit, by the source's call; ? = inconclusive; nt = no result shown.

SMILES	MEKK3 PB1 HTS	PREPL inh	MEKK2mut PB1 HTS	MEKK2wt PB1 HTS	UBC13 inh	ATG4B inh	PLA2 ctr	others
Cc1ccc(S(=O)(=O)Oc2ccc(/C=C3\C(=N)N4N=C(S(C)(=O)=O)SC4=NC3=O)cc2)cc1	98.0	1.4	-4.0	98.0	-23.3	66.3*	76.9*
COC(=O)[C@@H](NC(=O)O[C@@H]1C(=O)c2cc(Br)ccc2O[C@H]1c1cccc(OC)c1)C(C)C	101.0	8.2	-6.0	95.0	20.4	nt	nt
CCCOc1ccc(-c2c(C(=O)N/N=C/c3cccs3)nnn2-c2nonc2N)cc1	101.0	-0.7	4.0	91.0	-6.7	17.0	nt
Oc1ccccc1C1SC(c2ccccc2O)SC(c2ccccc2O)S1 (stereo not given)	nt	nt	nt	nt	nt	62.7*	46.7
Cc1c(Cl)cccc1NC(=S)N1CCN(Cc2ccccc2)CC1	94.0	1.6	-6.0	94.0	-13.4	-4.7	nt
C#CCOCCOCCOCCNc1nc(N2CCN(C(=O)CCCCCCCCCCNC(=O)Cn3cc(C[C@@H](C)O)nn3)CC2)nc(N2CCN(C(=O)CCCCCCCCCCNC(=O)[C@H](CCCCN)n3cc(CCCC(=O)O)nn3)CC2)n1	nt	17.6	nt	nt	43.9	-9.8	nt
CCN1CCN(Cc2ccc(NC(=O)c3cc(NC(=O)c4ccno4)cc(OC)c3)cc2C(F)(F)F)CC1	76.0	0.8	6.0	111.0	27.3	-21.2	nt
O=C1Nc2ccccc2S/C1=C/NCc1ccccc1Cl	107.0	9.3	0.0	108.0	4.1	55.4*	61.0*
Cc1c(C)n(Cc2ccccc2)c2ncnc(NCCO)c12	102.0	-25.1	1.0	106.0	5.2	0.0	nt
CCC(=O)N1CCN(c2nc(CC)nc3sc4c(c23)CCCC4)CC1	110.0	-0.1	8.0	110.0	1.7	54.1*	63.9*
CCCCOc1ccc(-c2c(C#N)c(N)nc(SCC(N)=O)c2C#N)cc1	114.0	-22.3	16.0	106.0	15.9	52.8*	58.3*
Cc1cccn2c(=O)c(/C=C(\C#N)C(=O)NCc3ccco3)c(N3CCCCC3)nc12	109.0	3.4	0.0	100.0	-6.2	62.7*	60.0*
O=C(C1CCN(c2ncnc3c2nc2n3CCCCC2)CC1)N1CCCCC1	99.0	14.8	4.0	105.0	26.6	-0.4	nt
CCCc1nc(SCC(=O)c2ccc(F)cc2)c2ccccc2n1	99.0	0.7	-2.0	97.0	17.4	4.8	nt
CCn1c(SCC(=O)N2CCC(C)CC2)nc2c(c1=O)SC(C)C2 (stereo not given)	98.0	16.6	-1.0	97.0	-4.6	-8.4	nt
O=C(Nc1nc(-c2ccccc2)cs1)c1cccc([N+](=O)[O-])c1C(=O)O	105.0	-2.9	14.0	100.0	2.4	54.6*	64.9*
CS(=O)(=O)N(Cc1ccc(C(=O)N2CCc3ccccc3C2)cc1)c1ccccc1	100.0	21.0	-10.0	91.0	1.4	20.4	nt
O=c1cc(-c2ccccc2Cl)oc2c(NS(=O)(=O)c3ccccc3C(F)(F)F)ccc(O)c12	101.0	8.7	1.0	97.0	-2.4	41.8*	53.1*
CCN1C(=O)/C(=C2/Sc3ccccc3N2CC)SC1=S	99.0	9.7	-1.0	95.0	-6.6	2.5	nt
Cc1c(Cl)cccc1NC(=O)COC(=O)CCc1nc2ccccc2n1-c1ccccc1	105.0	12.8	20.0	124.0	9.7	50.2*	53.1*
COc1ccc(-c2nn(-c3ccccc3)cc2/C=C/C(=O)OCC(=O)Nc2ccccc2C#N)cc1	97.0	-1.8	-8.0	95.0	12.2	5.0	nt
Cc1ccccc1-c1nnc(SCc2ccccc2F)o1	97.0	4.5	-1.0	91.0	-10.3	54.2*	63.7*
CCn1c(C)c(C)c2cc(C(=O)N3CCc4ccccc4C3)ccc21	101.0	27.3	0.0	97.0	11.0	71.8*	73.8*
CCc1nc(N2CCN(C(=S)NCCCOC)CC2)c2c3c(sc2n1)CCCC3	105.0	8.9	7.0	109.0	4.8	72.3*	79.6*
CN(C)S(=O)(=O)c1ccc(NC(=S)NC(=O)C2CCC2)cc1	102.0	4.2	4.0	106.0	0.0	1.6	nt
SMILES	MEKK3 PB1 HTS	PREPL inh	MEKK2mut PB1 HTS	MEKK2wt PB1 HTS	UBC13 inh	ATG4B inh	PLA2 ctr	others
COc1cc(NS(=O)(=O)c2ccc(NC(=S)NC(=O)/C=C/c3ccco3)cc2)ncn1	104.0	nt	-3.0	101.0	-15.7	56.1*	12.4	ATG4B confirm=46.5*
CC1CCCN(C(=O)CSc2nnc(-c3cccnc3)n2C2CCCCC2)C1 (stereo not given)	100.0	16.6	2.0	96.0	10.2	2.0	nt
COc1ccccc1CCNCc1ccc(OC)c(OCc2ccccc2)c1	101.0	-33.4	2.0	126.0	4.6	19.7	nt
CCn1cc(S(=O)(=O)NCc2ccc(OC)cc2)cn1	101.0	-0.4	-1.0	98.0	3.2	3.7	nt
CN(C)CCCN(C(=O)c1nc2ccccc2s1)c1nc2ccc(F)cc2s1	nt	-14.6	nt	nt	20.7	-8.2	nt
Cc1ccc(C(=O)c2cnc3ccccc3c2-c2ccccc2)cc1	102.0	7.8	0.0	101.0	1.5	69.3*	82.2*
COc1ccc(Br)cc1CNC(=O)C1CCCN(c2nc3ccccc3o2)C1 (stereo not given)	105.0	-19.9	6.0	110.0	7.6	63.6*	67.7*
CCCC1OC2CC3C4CCC5=CC(=O)C=CC5(C)C4C(O)CC3(C)C2(C(=O)O)O1 (stereo not given)	101.0	-8.4	5.0	99.0	1.9	-3.9	nt
CCOc1ccccc1NC(=O)c1cc(C(=O)c2cc(Br)ccc2O)coc1=N	100.0	-0.8	-6.0	98.0	-3.0	55.8*	56.8*
Cc1ccc2c(c1)[C@@H]1CN(C)CC[C@@H]1N2S(=O)(=O)c1ccc([N+](=O)[O-])cc1	95.0	3.7	-1.0	108.0	-7.8	-2.3	nt
Cc1cccc2nc(-c3ccccc3)nc(N3CCC(O)(c4ccc(Cl)cc4)CC3)c12	105.0	2.4	4.0	107.0	4.5	41.5*	22.5
NC(=O)/C(=C\c1ccccc1)NC(=O)/C=C/c1ccccc1	94.0	-0.8	-2.0	98.0	4.6	45.6*	37.8	ATG4B confirm=75.5*
c1ccc(CCc2cc3ccccc3[nH]2)cc1	nt	6.7	nt	nt	20.2	21.1	nt
O=C(NN=C1CCCCCC1)c1cn(-c2ccccc2)nc1-c1ccccc1	111.0	13.6	3.0	104.0	0.8	43.4*	3.3	ATG4B confirm=62.1*
Cc1ccc(CN(c2ccc(C(=O)N3CCc4ccccc4C3)cc2)S(C)(=O)=O)cc1	99.0	-8.5	6.0	101.0	8.0	55.5*	59.9*
COc1ccc(C(=O)/C=C/c2cccc(OCc3ccccc3)c2)cc1CSCC(=O)O	101.0	-3.4	3.0	103.0	-5.3	48.8*	61.4*
O=C(Nc1ccccc1Cc1ccccc1)c1ccccc1NS(=O)(=O)c1ccc(Cl)s1	86.0	15.8	-3.0	88.0	-13.4	81.5*	83.1*
COc1ccc(C2=NNC(=O)CC2)cc1	102.0	0.7	-2.0	97.0	2.6	-7.6	nt
CC(=O)N1CCN(c2ccc(NC(=O)c3cccc(OCc4ccccc4)c3)cc2)CC1	94.0	21.6	-3.0	92.0	3.7	-13.8	nt
C[C@]1(CO)CCC[C@@]2(C)C1CC[C@@H](CO)[C@@H]2CCc1ccoc1 (stereo not given in full)	109.0	4.8	11.0	105.0	0.6	-1.4	nt
